For 42 sequences, binding signal results are on record in paper PMC7819943, “Rice protein-binding microarrays: a tool to detect cis-acting elements near promoter regions in rice”.

Over roughly 68,000 sequences, “fluorescence intensity (a.u.)” has its median near 9,100; the highest 2% begin near 16,000. The entries come from a sample that favours the highest values as a whole.

Chain of OsWRKY34 (Q0JBA9 entry or part of it): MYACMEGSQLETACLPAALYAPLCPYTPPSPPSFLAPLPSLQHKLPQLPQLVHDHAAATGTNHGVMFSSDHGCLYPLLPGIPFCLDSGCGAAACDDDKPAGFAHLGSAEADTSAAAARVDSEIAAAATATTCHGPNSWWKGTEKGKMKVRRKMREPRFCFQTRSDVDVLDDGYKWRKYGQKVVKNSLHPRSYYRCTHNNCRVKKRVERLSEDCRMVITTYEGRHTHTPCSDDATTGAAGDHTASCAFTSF

This assay deals with OsWRKY34 (Oryza sativa, UniProt Q0JBA9 1-250). Briefly: protein-binding microarray (RPBM); PBS, 2% BSA, 51.3 ng/ul salmon testes DNA, 50 uM zinc acetate, 200 nM TF, 25 C, 1 h; high values mean tight binding. As to conditions: protein: recombinant; tags: N-terminal polyhistidine and DsRed monomer fusion (pET32a); label: CyDye5-dUTP incorporated in the synthesized complementary strand; 3' TTTTT single-stranded linker to array surface; dsDNA, one strand shown. The method, boiled down:
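Binding signal is reported as fluorescence intensity per feature (arbitrary units) from an Axon 4000B scanner. Incubation used 200 nM of each Ni–NTA-purified, N-terminally polyhistidine- and DsRed-fused transcription factor from E. coli BL21-CodonPlus on a double-stranded custom Agilent array for 1 h at 25 °C, with 50 µM zinc acetate in the buffer, followed by washing.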
On to “ATGTTTACGTGCAACACATTATGGTTCTCTTCTCTGTAAACGGAGTCACCTAGTGCAG”, for which the binding signal is 8230 fluorescence intensity (a.u.). For the sequence “AGGAGGTGGTGGGTGGTGGTGGCTGCGGCTTGGCGCGATGCGGAGTCACCTAGTGCAG”, the binding signal is 9400 fluorescence intensity (a.u.).

Take “TTGCAAAATTTAAAATTATGTTGTCATTGTAATATATTTTCGGAGTCACCTAGTGCAG”: the binding signal is 8440 fluorescence intensity (a.u.).

For “GCCTCTTTTTTGTCGCTCTCACTGTCTCACACCTACACGTCGGAGTCACCTAGTGCAG”, the binding signal is 16400 fluorescence intensity (a.u.). On to “GGTTATGGGCGGGTTGAGCAATGTTTTTCATGATTAGTCTCGGAGTCACCTAGTGCAG”, for which the binding signal is 18600 fluorescence intensity (a.u.).

For “AACCACCACAAGCCGTTAACCCCGTTGTTTACCTCCTCCTCGGAGTCACCTAGTGCAG”, the binding signal is 8190 fluorescence intensity (a.u.). Regarding “GGTGTGTTTGGCAAATGAGTTATGAGAGGTGTGATTGTTACGGAGTCACCTAGTGCAG”, the binding signal was 8860 fluorescence intensity (a.u.). “GTTTCAAAATATTTGACACCGTTGACTTTTTAGTACGTGTCGGAGTCACCTAGTGCAG”: the binding signal was 19100 fluorescence intensity (a.u.). In the case of “CCTCGCTCCGTCGCTCACAACCCGTCTCCTGCTCGATCCGCGGAGTCACCTAGTGCAG”, the binding signal is 9140 fluorescence intensity (a.u.). As for “AAACCAACCCCACCCAACCCACGCGAGAACCGTGGACCACCGGAGTCACCTAGTGCAG”, the binding signal was 9500 fluorescence intensity (a.u.). For the sequence “CGTCTCTCCCGATCCGTCCCATCAAAAAGCAACACCAATACGGAGTCACCTAGTGCAG”, the binding signal is 8530 fluorescence intensity (a.u.). For “ATCCGTGTATTATAGCGTTTCGTAGTAGTATTTTTATGTCCGGAGTCACCTAGTGCAG”, the binding signal was 9280 fluorescence intensity (a.u.).

For “TTGTGCTGGTTTTGGTTTTGGTTTTGGGTTGCATGTATGTCGGAGTCACCTAGTGCAG”, the binding signal was 9790 fluorescence intensity (a.u.). As to “GTGATGTGCTGCAACCTCGCCGCCAGCCGCGCCCTGTGCGCGGAGTCACCTAGTGCAG”, the binding signal was 8560 fluorescence intensity (a.u.).

For “TATCTAAATATTTGACGCCGTTGACTTTTTAAAACATGTTCGGAGTCACCTAGTGCAG”, the binding signal was 30900 fluorescence intensity (a.u.). Regarding “GCGGCGAAGCAGGGAGGAGGGAGGAGGAGGGGCGGCGGTGCGGAGTCACCTAGTGCAG”, the binding signal was 12100 fluorescence intensity (a.u.). On to “TATTTCTATATGGACTTTGTTTTTTCTTTTTCTTCTTTTTCGGAGTCACCTAGTGCAG”, for which the binding signal was 13100 fluorescence intensity (a.u.). Turning to “GTGGTGGTGCGCGGCGGCGGCGGCGGGGAGGGGTGTGTGTCGGAGTCACCTAGTGCAG”, the binding signal is 24500 fluorescence intensity (a.u.). Then “TTCATGGAACATTCACGTGGATCATTCTCTCTCTCTCTCTCGGAGTCACCTAGTGCAG”, with 8100 fluorescence intensity (a.u.). In the case of “TCACATCTCATTTTATGTTGGTTTTTTATGGGACGGGAGGCGGAGTCACCTAGTGCAG”, the binding signal is 10200 fluorescence intensity (a.u.). On to “CACCACCGTGCACTTCACAATTCACACTACTCCTTCAGATCGGAGTCACCTAGTGCAG”, for which the binding signal was 8340 fluorescence intensity (a.u.).

For the sequence “CTCATCATCCCGTCCAAAATCAGCTGCCCGCGCCGACGACCGGAGTCACCTAGTGCAG”, the binding signal is 8700 fluorescence intensity (a.u.).

As to “ATACACATGCACATTTAGTTCCTCCCGGTAAGTTCGTCGTCGGAGTCACCTAGTGCAG”, the binding signal is 8260 fluorescence intensity (a.u.). Regarding “ATTTTTTTTTGGCATAGTTTGTGTTCACTGCAAAAATCACCGGAGTCACCTAGTGCAG”, the binding signal is 9080 fluorescence intensity (a.u.).

Turning to “GGGTGGGAGGGAGGGAGTACATGGTAAGGCCATTCAACAGCGGAGTCACCTAGTGCAG”, the binding signal is 20200 fluorescence intensity (a.u.).

For the sequence “TTTGGTTCACGCGGCGCGGGCGGGGAGTGGGAGGGGCATGCGGAGTCACCTAGTGCAG”, the binding signal was 24100 fluorescence intensity (a.u.). With “GCTACATCAGCGGCGGAGGTGGAGGTGGAGGGGTAAGGTGCGGAGTCACCTAGTGCAG” the figure was 11600 fluorescence intensity (a.u.); with “CTATTATCTCCAGGGTGGGGTGGGGCCCATACGGCCAGGACGGAGTCACCTAGTGCAG”, 10400 fluorescence intensity (a.u.); with “CTGCGGCCCGGCGGGAGTGGGAGGGGCGGCGGGCCGGACCCGGAGTCACCTAGTGCAG”, 9720 fluorescence intensity (a.u.). With “GAGAGCTTTGCGGCGGGCATGCGGGTGGGGATTCACCGCGCGGAGTCACCTAGTGCAG” the figure was 10600 fluorescence intensity (a.u.).

For the sequence “GGGTTATTCTTTGCATGATATTTGACGTTTTTTCTCGCTGCGGAGTCACCTAGTGCAG”, the binding signal was 9920 fluorescence intensity (a.u.). Then “TTTGACGTTTTTTCTCGCTGCTATTATCTCCAGGGTGGGGCGGAGTCACCTAGTGCAG”, with 17200 fluorescence intensity (a.u.); and “AGAGATGGTAGTGGTAAAGCGGAGGAGGGGTGGGGTGTTGCGGAGTCACCTAGTGCAG”, with 16700 fluorescence intensity (a.u.); and “GAGAGAGGGGTTGGGTTTGGTTGGTGTTTGTGTGGAGATGCGGAGTCACCTAGTGCAG”, with 12800 fluorescence intensity (a.u.). With “AGAGGGATGGGTGTGGGCAGCGGTGGGCGGTAAGGCACCACGGAGTCACCTAGTGCAG” the figure was 9360 fluorescence intensity (a.u.); with “TGACAGCGGTAGATGTGGGTGGTGGTGGGAGGGGAGGATGCGGAGTCACCTAGTGCAG”, 16200 fluorescence intensity (a.u.); with “ACCTTGGACAACTGACTTCTCTACAGACATTAACCTTTTTCGGAGTCACCTAGTGCAG”, 8730 fluorescence intensity (a.u.). As to “TTTTCATCTGAGCTTATGTTCCAACTTTTATTTTTAATCACGGAGTCACCTAGTGCAG”, the binding signal was 8780 fluorescence intensity (a.u.). Then “ACTGAGTACTGTTCGGTTGGGTCTGGCATCGGATGTTTCCCGGAGTCACCTAGTGCAG”, with 8340 fluorescence intensity (a.u.). Then “TATAGGCCACTTGTGCCTCGGCTCACGTTGACCTGCCTTACGGAGTCACCTAGTGCAG”, with 8170 fluorescence intensity (a.u.); and “AACATATAAACTCAAATCTCCAATTGTTTCCGCTACAAATCGGAGTCACCTAGTGCAG”, with 8100 fluorescence intensity (a.u.). Regarding “AACTATTTTCATCCCTCGAGGACATATCTCCTCGTTGTTTCGGAGTCACCTAGTGCAG”, the binding signal was 11100 fluorescence intensity (a.u.).
